Screening data as filed in PubChem BioAssay.
ssDAF-12 act: activators of S. stercoralis DAF-12 nuclear receptor; activation, % at 6.8 µM; HEK293 ssDAF-12/GRIP1 lit1-tk-luc reporter, luminescence; % of 3 µM dafachronic acid response; 1% of 370,000 active;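 active = activation above the mean over all tested compounds plus 3 SD, cut at about 0.9% in these data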
hgDAF12 agonist: agonists of H. glycines DAF-12 nuclear receptor. HEK293 GAL4-hgDAF12 UAS-luciferase reporter, agonist luminescence; normalized to butyrate control. activation, % at 6.8 µM. 1.8% of 370,000 active;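 active = activation above a cutoff set at the mean of all screened compounds plus 3 SD, cut at about 10% in these data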
hcDAF12 agonist: activators of H. contortus DAF-12 nuclear receptor; activation, % at 6.8 µM; 1.4% of 370,000 active; AID 652067; HEK293 hcDAF-12 lit1-tk-luc reporter, luminescence; 0% DMSO, 100% Δ7-dafachronic acid;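 active = activation above the mean of all tested compounds plus 3 SD, cut at about 5.5% in these data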
DAX1 inh-1: DAX1 (NR0B1) inhibition, primary screen | HEK293T StAR-luciferase reporter, SF-1/DAX-1 repression relief | inhibition, % at 6.8 µM | 1.1% of 370,000 active | AID 652010;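 active = inhibition above the mean over all tested compounds plus 3 SD, cut at about 3.6% in these data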;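 also: higher inhibition means more luminescence from relief of DAX-1 repression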
DAX1 inh-2: NR0B1 (DAX1) inhibition; HEK293 Gal4-DAX1 luciferase reporter, luminescence; inhibition, % at 6.75 µM; 0.99% of 340,000 active;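 active = inhibition above the mean over all tested compounds plus 3 SD, cut at about 4.2% in these data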;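 also: inhibition shows as a rise in luminescence from relieved DAX1 repression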
Target sequence (P51843 207-470 limits assumed): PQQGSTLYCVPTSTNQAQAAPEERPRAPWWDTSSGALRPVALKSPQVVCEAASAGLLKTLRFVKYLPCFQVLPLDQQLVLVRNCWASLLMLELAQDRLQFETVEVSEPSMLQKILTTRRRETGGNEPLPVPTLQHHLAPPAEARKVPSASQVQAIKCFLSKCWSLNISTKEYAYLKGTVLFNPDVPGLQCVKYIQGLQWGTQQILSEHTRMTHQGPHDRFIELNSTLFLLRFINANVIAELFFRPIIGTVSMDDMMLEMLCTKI
DAX1 inh confirm: NR0B1 (human) inhibition, confirmation; shares compounds with DAX1 inh-1; HEK293T StAR-promoter luciferase reporter, SF-1/DAX-1 repression; inhibition, % at 6.8 µM; 87% of 2,400 active;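 active = inhibition above the average of every tested compound plus 3 SD, cut at about 3.8% in these data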;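 also: active compounds raise luminescence by relieving repression of the StAR reporter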
SF1 mutant ctr: counter-screen for DAX1 inhibitors: nonselective inhibitors with SF-1 AF2 mutant; shares compounds with DAX1 inh-1; HEK293 StAR-luciferase, luminescence; inhibition, % at 6.8 µM; 78% of 2,400 active;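 active = inhibition above the mean of all tested compounds plus 3 SD, cut at about 3% in these data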
LXRb hcDAF ctr: counter-screen for hcDAF-12 agonists: agonists of human LXR-beta | HEK293 Gal4-LXR tk-luc reporter, luminescence, 24 h; normalized: DMSO 0%, positive control 100% | shares compounds with hcDAF12 agonist | activation, % at 6.8 µM | 3,400 tested, under 10 active | AID 743027;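 active = mean percent activation of the reporter above a cutoff set as the average over tested compounds plus their standard deviation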
Target sequence (P55055 whole entry, looked up, the tested form may be a part): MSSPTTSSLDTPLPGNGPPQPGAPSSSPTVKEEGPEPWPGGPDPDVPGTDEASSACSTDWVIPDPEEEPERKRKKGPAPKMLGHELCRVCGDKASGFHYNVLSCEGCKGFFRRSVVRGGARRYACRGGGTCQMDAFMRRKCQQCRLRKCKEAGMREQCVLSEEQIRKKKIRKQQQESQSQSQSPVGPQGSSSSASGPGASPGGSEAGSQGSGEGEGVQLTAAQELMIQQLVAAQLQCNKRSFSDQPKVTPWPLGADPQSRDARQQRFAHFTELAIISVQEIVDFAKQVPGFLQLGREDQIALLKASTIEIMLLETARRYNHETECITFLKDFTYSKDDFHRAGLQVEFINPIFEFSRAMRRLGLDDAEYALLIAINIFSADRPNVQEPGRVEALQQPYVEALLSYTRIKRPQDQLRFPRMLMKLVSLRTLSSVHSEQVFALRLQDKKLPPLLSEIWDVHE
hcDAF12 ag: confirmation of H. contortus DAF-12 agonists | shares compounds with hcDAF12 agonist | HEK293 hcDAF-12 lit1-tk-luc reporter, luminescence; % of Δ7-dafachronic acid response | activation, % at 6.8 µM | 61% of 3,400 active | AID 743032;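 active = mean activation across triplicate tests above the threshold derived from the earlier primary screen, cut at about 5.5% in these data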
Of the large screens only hits and unclear results are named; the others gave an inactive call (follow-up assays come after a bar, where shown). An excerpt weighted towards active compounds, which were near 4.1% of everything screened.

COc1ccc(NC(=O)CCCC(=O)NCCc2ccc(OC)c(OC)c2)cc1	none
CCOc1cc(N2CCC(O)CC2)ccc1Nc1ncc2c(n1)N(C)c1ccccc1C(=O)N2C	DAX1 inh-1 5.9 (no result: DAX1 inh-2) | DAX1 inh confirm inactive | SF1 mutant ctr inactive
CN(C)c1ccc(-c2nc3ccccc3c(=O)[nH]2)cc1	hgDAF12 agonist 15, hcDAF12 agonist 10, DAX1 inh-1 5.0 | DAX1 inh confirm 15 | SF1 mutant ctr 4.5 | LXRb hcDAF ctr inactive | hcDAF12 ag 12
COC(=O)[C@]12C[C@H](CC(=O)NCCC(C)C)C(=O)N(Cc3ccco3)C1=C[C@H](C(C)(C)C)O[C@@H]2C	none (no result: DAX1 inh-2)
O=C(NC1=NCCS1)c1cc2ccccc2o1	hgDAF12 agonist 11.0, hcDAF12 agonist 7.0, DAX1 inh-1 5.3 | DAX1 inh confirm 11.4 | SF1 mutant ctr 7.2 | LXRb hcDAF ctr inactive | hcDAF12 ag 6.2
CCCn1c(C)cc(C(=O)COC(=O)c2nccnc2N)c1C	ssDAF-12 act 1.3, hgDAF12 agonist 12.6, hcDAF12 agonist 7.4, DAX1 inh-1 5.7 | DAX1 inh confirm 14.9 | SF1 mutant ctr 5.6 | LXRb hcDAF ctr inactive | hcDAF12 ag 5.9
Cc1ccccc1CNC(=O)C1CCC(CNS(=O)(=O)c2cccc3cccnc23)CC1 (stereo not drawn)	none (no result: DAX1 inh-2)
Cn1c(/C=C/c2ccccc2)nc2ccccc21	hgDAF12 agonist 11, hcDAF12 agonist 9.0, DAX1 inh-1 4.6 | DAX1 inh confirm 6.6 | SF1 mutant ctr inactive | LXRb hcDAF ctr inactive | hcDAF12 ag 14
CCC(=O)Nc1ccc(C(=O)COC(=O)c2nc3nccc(C)n3n2)cc1	none
Cc1ccc2nc(Cl)c(/C=N/Nc3ccc(C(=O)O)cc3)cc2c1	ssDAF-12 act 3.0, hgDAF12 agonist 25, hcDAF12 agonist 15, DAX1 inh-1 11 | DAX1 inh confirm 25 | SF1 mutant ctr 8.6 | LXRb hcDAF ctr inactive | hcDAF12 ag 16
CCNc1nc(Cl)nc(NCCOc2ccc(C)cc2)n1	none
COc1ccc(CCn2cnc3nc4ccc(Cl)cc4cc3c2=O)cc1OC	none (no result: DAX1 inh-2)
C(=C\c1ccccn1)/c1ccncc1	none
COC(=O)c1cc(NC(=O)c2cccs2)ccc1N1CCOCC1	none
O=C(Nc1nc2c(F)cc(F)cc2s1)c1ccco1	hgDAF12 agonist 12, hcDAF12 agonist 9.1, DAX1 inh-1 5.6 | DAX1 inh confirm 11 | SF1 mutant ctr 6.3 | LXRb hcDAF ctr inactive | hcDAF12 ag inactive
COc1ccccc1NC(=O)c1csc2c1CCCC2	none
CC(C)C[C@@H](CN1CCC[C@@H]1CN1C(=S)NC[C@@H]1Cc1ccccc1)N1C[C@H](Cc2ccc(O)cc2)N(CC2CCCCC2)C1=S	none (no result: DAX1 inh-2)
N#Cc1cccc(NCC(=O)Nc2ccc3c(c2)OCCO3)c1	ssDAF-12 act 1.4, hgDAF12 agonist 13, hcDAF12 agonist 7.8, DAX1 inh-1 5.2 | DAX1 inh confirm 11 | SF1 mutant ctr 4.1 | LXRb hcDAF ctr inactive | hcDAF12 ag 7.6
O=C1CCCc2nc(N3CCN(C(=O)c4ccco4)CC3)ncc21	DAX1 inh-1 5.7 | DAX1 inh confirm 5.9 | SF1 mutant ctr 3.4
CC(Cc1cccs1)NC(=O)c1cccs1 (stereo not drawn)	none
O=C(Nc1ccc2c(c1)OCCO2)Nc1ccc2c(c1)OCO2	ssDAF-12 act 3.1, hgDAF12 agonist 22, hcDAF12 agonist 9.2, DAX1 inh-1 5.4 | DAX1 inh confirm 14 | SF1 mutant ctr 6.7 | LXRb hcDAF ctr inactive | hcDAF12 ag 9.1
CCN(CC)c1ncnc2c1ncn2[C@H]1CN(Cc2cccnc2)C[C@@H](CO)O1	none (no result: DAX1 inh-2)
CC(C)[C@H]1/C(=C/C2CC2)N2C(=O)C[C@H](c3cccc(C(F)(F)F)c3)N=C2N1Cc1ccc2c(c1)OCO2	none (no result: DAX1 inh-1, DAX1 inh-2)
COC(=O)CNc1c(-c2ccccn2)nc2ccc(Br)cn12	hcDAF12 agonist 7.8, DAX1 inh-1 4.9 | DAX1 inh confirm 12 | SF1 mutant ctr 6.2 | LXRb hcDAF ctr inactive | hcDAF12 ag 6.2
C[C@H](O)[C@@H]1CN2CCc3ccc(-c4ccc5c(c4)OCO5)cc3[C@@H]2C[C@@H]1N(C)C(=O)c1ccco1	none (no result: DAX1 inh-2)
O=C(c1ccc2oc(CCc3ccccc3)nc2c1)N1CCC(O)CC1	hgDAF12 agonist 11, hcDAF12 agonist 8.2, DAX1 inh-1 8.1 | DAX1 inh confirm 13 | SF1 mutant ctr 4.9 | LXRb hcDAF ctr inactive | hcDAF12 ag 6.9
O=C1C(=O)N(Cc2ccc(-c3ccccc3)cc2)c2ccc(OC(F)(F)F)cc21	none (no result: DAX1 inh-1, DAX1 inh-2)
Cn1c(=O)c2[nH]c(CCCCCCCc3nc4ccccc4[nH]3)nc2n(C)c1=O	none
COC(=O)c1cc(-c2cc3ccccc3s2)c(=O)n2c1CCC2	none (no result: DAX1 inh-2)
O=C(Nc1ccc2c(c1)C(=O)NC2=O)c1ccc2ncsc2c1	none
COC(=O)c1cc2c(c3c4cc(C)ccc4n(S(=O)(=O)c4ccccc4)c13)C(=O)N(Cc1ccc(C(F)(F)F)cc1)C2	none (no result: DAX1 inh-2)
Cc1ccc(Cc2c(-c3cccc(Br)c3)nc3ccc(Cl)cn23)cc1	none (no result: DAX1 inh-2)
CC(C)(C)S(=O)(=O)N1C[C@H]2C(=C(CCO)C[C@H]3C(=O)N(c4ccccc4)C(=O)[C@H]32)[C@@H]1CCO	none (no result: DAX1 inh-2)
O=C(Nc1ccc(F)cc1)Nc1ccc(Oc2ncnc3cc(Cl)ccc23)nc1	none
Cc1cc(C(=O)COC(=O)C2=COCCO2)c(C)n1-c1cccc(F)c1	ssDAF-12 act 1.0, hgDAF12 agonist 10.9, hcDAF12 agonist 7.2, DAX1 inh-1 9.3 | DAX1 inh confirm 13.2 | SF1 mutant ctr 4.0 | LXRb hcDAF ctr inactive | hcDAF12 ag inactive
O/N=C/CCn1c(=S)sc2ccccc21	none
CCN(C(=O)CSc1nnc(-c2ccccc2Cl)n1N)c1c(N)n(Cc2ccccc2)c(=O)[nH]c1=O	none
Cc1ccc(-n2c(C)nc3oc4ccccc4c(=O)c3c2=O)cc1	ssDAF-12 act 1.8, hcDAF12 agonist 12.4, DAX1 inh-1 4.5 | DAX1 inh confirm 8.5 | SF1 mutant ctr 6.1 | LXRb hcDAF ctr inactive | hcDAF12 ag 9.2
CCOc1ccc(/C(O)=C2/C(=O)C(=O)N(CCCN3CCOCC3)C2c2ccc(F)cc2)cc1C (stereo not drawn)	none
O=C(Nc1nc2ccccc2[nH]1)c1ccc(Br)o1	ssDAF-12 act 1.4, hgDAF12 agonist 17, hcDAF12 agonist 11, DAX1 inh-1 6.0 | DAX1 inh confirm 7.9 | SF1 mutant ctr 5.2 | LXRb hcDAF ctr inactive | hcDAF12 ag 7.4
COc1ccc(C2O[C@@H](C)[C@@H]3C(=O)N4CCc5c([nH]c6ccccc56)[C@@H]4C[C@@H]3N2C)cc1 (stereo partly drawn)	none (no result: DAX1 inh-2)
COc1ccc(/C=C/C(=O)OCC(=O)N2c3ccccc3CC2C)cc1 (stereo not drawn)	none
Cc1ccc(NC(=O)Nc2ccc3c(c2)OCO3)cc1F	hgDAF12 agonist 11, hcDAF12 agonist 8.0, DAX1 inh-1 7.5 | DAX1 inh confirm 12 | SF1 mutant ctr 9.6 | LXRb hcDAF ctr inactive | hcDAF12 ag inactive
Cc1[nH]n(-c2cccc(Cl)c2)c(=O)c1C=NCc1ccco1	hgDAF12 agonist 12, DAX1 inh-1 5.8, DAX1 inh-2 5.7 | DAX1 inh confirm 8.3 | SF1 mutant ctr 5.1
Fc1ccc(-c2cn3cc(C(F)(F)F)cc(Cl)c3n2)cc1	ssDAF-12 act 3.7, hgDAF12 agonist 12, hcDAF12 agonist 19, DAX1 inh-1 6.0, DAX1 inh-2 4.9 | DAX1 inh confirm 17 | SF1 mutant ctr 8.8 | LXRb hcDAF ctr inactive | hcDAF12 ag 22
CC(=Nc1ccc(C)cc1)c1sc2ccccc2c1O	ssDAF-12 act 2.2, hgDAF12 agonist 15, hcDAF12 agonist 11, DAX1 inh-1 5.3 | DAX1 inh confirm 13 | SF1 mutant ctr 4.3 | LXRb hcDAF ctr inactive | hcDAF12 ag 13
